# Sampled rows, rich in hits. Any-hit rate of the full collection: about 3.5%.
# GPR151 activ: activators of human GPR151; Q8TDV0; activation, % at 11.2 µM; 1% of 650,000 active; AID 1508602; PathHunter beta-arrestin GPR151 cells, luminescence; in the data active means activation above about 4.9%;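 further: 0% = median of compound wells and 100% = cells with positive control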
# TEAD-YAP inh: TEAD-YAP interaction inhibition; AID 1259422; 1.4% of 640,000 active; inhibition, % at 9.12 µM; HEK-TIYL cells, TEAD-Gal4/YAP UAS-luciferase luminescence; in the data active means inhibition above about 32%;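 further: 0% = median of test compound wells and 100% = reference inhibitor wells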
# FBW7 act: human FBW7 E3 ligase activation, primary screen; normalized activity (activation), % at 26.1 µM; AlphaScreen FBW7–phospho-cyclin E peptide binding, activator screen; 0.13% of 650,000 active; in the data active means normalized activity above about 1.9%;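 further: purified mutant Fbw7 with reduced substrate affinity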
# MITF inh: blocks human microphthalmia-associated transcription factor. 0.91% of 650,000 active. AID 1259374. inhibition, % at 2.6 µM. O75030. AlphaScreen MITF homodimerization, bead proximity signal; in the data active means inhibition above about 50%;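 further: 0% = vehicle wells with protein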
# Target sequence (O75030 whole entry, looked up): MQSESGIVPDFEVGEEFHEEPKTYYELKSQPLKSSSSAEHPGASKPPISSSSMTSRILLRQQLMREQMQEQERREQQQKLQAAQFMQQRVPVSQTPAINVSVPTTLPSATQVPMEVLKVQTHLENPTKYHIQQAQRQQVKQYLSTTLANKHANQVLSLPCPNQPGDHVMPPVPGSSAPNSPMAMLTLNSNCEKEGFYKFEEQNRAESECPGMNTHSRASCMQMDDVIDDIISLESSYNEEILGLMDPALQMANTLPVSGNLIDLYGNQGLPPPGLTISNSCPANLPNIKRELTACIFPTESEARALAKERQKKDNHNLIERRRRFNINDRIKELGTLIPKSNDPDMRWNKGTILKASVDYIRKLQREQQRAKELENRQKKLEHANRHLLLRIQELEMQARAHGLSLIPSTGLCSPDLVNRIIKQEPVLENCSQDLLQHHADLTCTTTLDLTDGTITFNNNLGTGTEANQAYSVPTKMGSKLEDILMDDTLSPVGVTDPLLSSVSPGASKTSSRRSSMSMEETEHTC
# The depositor's hits bear a star; ! = not confirmed by another sample.
SMILES,GPR151 activ,TEAD-YAP inh,FBW7 act,MITF inh
COC(=O)Nc1nc2ccccc2[nH]1,-2.9,35.2*,0.1,-11.3
CN1/C(=C/C=C2C(=O)NC(=S)NC2=O)C(C)(C)c2ccccc21,0.5,-4.2,0.7,8.2
CC[n+]1c(/C=C/N(C)c2ccccc2)sc2ccc(OC)cc21,-0.5,79.4*,0.2,9.8
CCCOc1ccc(/C=C(/C)[N+](=O)[O-])cc1OC,-0.7,37.2*,0.0,-13.6
Cc1ccc2nc(Cl)c3cc(C(=O)N4CCC(=O)CC4)sc3c2c1,-0.4,-13.9,-0.1,-3.6
CC(C)=CCC[C@]1(C)C=Cc2c(O)c3c(c(CC=C(C)C)c2O1)O[C@]12C(=CC4C[C@@H]1C(C)(C)O[C@@]2(C/C=C(/C)C(=O)O)C4=O)C3=O,0.9,75.2*,0.2,5.8
C/C=C(/C)C(=O)O[C@H]1C(C)=C2[C@H]([C@@H]1OC(=O)CCCCCCC)[C@@](C)(OC(C)=O)C[C@H](OC(=O)CCC)[C@@]1(O)[C@H]2OC(=O)[C@@]1(C)O,0.1,57.0*,0.2,11.1
CC(=O)C1C2c3ccccc3OC1(C)N=c1s/c(=C\c3ccccc3F)c(=O)n12 (stereo unspecified),0.7,5.4,-0.3,-0.6
C[C@]12CCC(=O)C=C1CC[C@@H]1[C@@H]2CC[C@]2(C)C(=O)CC[C@@H]12,-0.9,-5.7,0.7,2.5
CCOP(=O)(OCC)C(NC(=O)c1ccc(F)cc1)C(Cl)(Cl)Cl (stereo unspecified),-0.5,3.8,0.1,8.7
O=c1[nH]c(O)c(N=Nc2ccc3c(c2)OCCO3)c(=O)[nH]1,-3.5,62.4*,-0.1,48.4
COc1ccc(OC)c(N2C(=O)/C(=C\c3ccco3)C(=O)NC2=S)c1,3.6,-6.7,-0.1,79.1*
CCCCCCCCN1C(=O)CC(=O)NC1=S,1.7,2.6,0.1,1.3
CN1C(=O)NC(=O)/C(=C/c2ccc(Br)o2)C1=O,0.6,9.7,-0.4,70.9*
CC(C)N(C(=O)CCl)c1ccccc1,1.2,33.5*,-0.1,-1.7
O=C(c1ccccc1)c1cc(Br)ccc1NC(=O)c1cc2ccccc2oc1=O,0.6,12.1,-0.3,-10.5
CCOc1ccc(N2C(=O)/C(=C/c3ccc(Br)o3)C(=O)NC2=S)cc1,-1.6,9.8,-0.2,79.4*
Cc1ccc2c(c1)C1CN(C)CCC1N2C(=O)CN1CCCCC1 (stereo unspecified),-1.2,11.9,0.1,3.8
CC(=O)Oc1ccc(/C=C/c2cc(OC(C)=O)cc(OC(C)=O)c2)cc1,-7.4,96.0*,-0.1,0.4
COc1cccc(CN2CCN(c3ccc(F)cc3)CC2)c1,0.3,8.1,0.0,43.5
Cc1ccc(C=C2C(=O)NC(=S)NC2=O)o1,0.1,10.5,-0.4,66.5*
N#CC(C#N)=Cc1cc(C=C(C#N)C#N)c(O)o1,0.6,13.7,-0.6,83.7*
O=C(Nc1cccc(F)c1)C(Cl)(Cl)Cl,-0.5,6.9,0.1,-29.2
CCOC(=O)C(Cc1ccccc1)N1CC1C(N)=O (stereo unspecified),-0.8,4.5,0.2,9.1
C[N+]1(C)CCc2cc3c(cc2[C@H]1[C@@H]1OC(=O)c2c1ccc1c2OCO1)OCO3,4.1,-3.8,0.9,19.5
SMILES,GPR151 activ,TEAD-YAP inh,FBW7 act,MITF inh
Cc1cc(C)n2nc3c(c(C)cc(C)[n+]3-c3ccccc3)c2n1,0.9,33.4*,0.3,15.7
CCC(COC(=O)NC)NC(=O)Oc1cccc(C)c1 (stereo unspecified),-1.3,4.8,-0.1,3.0
O=C(Cc1ccc(Cl)cc1)N1CCN(Cc2ccccc2)CC1,2.1,-6.8,-0.1,1.2
CSc1ccc(CN2CCN(C)CC2)cc1,0.8,3.0,-0.1,20.8
COc1ccc(-c2nc(CSCC(=O)N3CCC4(CC3)OCCO4)c(C)o2)cc1OC,0.2,-5.5,0.3,-0.1
O=C1C(=O)c2ccccc2-c2ccccc21,1.2,99.0*,-0.9,16.3
O=c1[nH]c(=O)n(Cc2ccccc2Cl)c(O)c1/C=C1\C=CC=N1,0.5,51.6*,0.0,17.2
CN1C(=O)[C@]23CC4=CC=C[C@H](O)[C@H]4N2C(=O)[C@@]1(CO)SS3,-1.6,87.9*,-0.2,-4.2
Cc1cc(/C=C2\C(=O)NC(=O)N(Cc3ccco3)C2=O)c(C)n1-c1ccc(O)cc1,1.7,10.5,-0.3,57.7*
CC(C)n1ccc(C(=O)Nc2cc3ccccc3oc2=O)n1,-5.2,62.8*,0.3,-3.7
NC(=O)C1CCN(C2(n3nnc4ccccc43)CCCCC2)CC1,-1.4,-9.8,0.2,12.5
COc1ccc(N2CCN(CCC#N)CC2)cc1,0.1,0.1,-0.2,57.3*
CCCCn1c(C)c(C(=O)OCC)c2cc(O)c3ccccc3c21,-0.8,-3.1,0.0,7.7
CCCCCCSc1nc2ccccc2c(=O)n1-c1ccccc1OC,-0.5,6.3,0.0,-14.9
COc1ccc(CCNCc2cccc(OC)c2OC)cc1OC,-0.7,0.6,-0.1,23.7
Brc1ccccc1CN1CCOCC1,0.0,-9.4,0.1,35.6
COc1ccc(N2CCN(Cc3ccc(N(C)C)cc3)CC2)cc1,-0.6,1.8,-0.7,71.1*
COc1ccc(-n2c(/C=C/c3cc(Br)ccc3O)nc3ccccc3c2=O)cc1,1.1,-0.9,-0.3,6.6
Cc1cc(OCC(=O)N(C)C)c2c3c(c(=O)oc2c1)CCC3,0.0,17.7,-0.1,-0.3
CN(C)C(=S)SSC(=S)N(C)C,1.1,34.4*,-0.1,-12.2
COc1ccc2sc(N3CCN(C)CC3)nc2c1,-4.6,37.3*,0.0,6.9
CN1C(=O)NC(=O)/C(=C/c2ccc(I)o2)C1=O,0.5,5.5,-0.5,63.0*
COc1ccc(OC)c(C2=NCC(=O)Nc3c2oc2ccc(Cl)cc32)c1,3.2,58.6*,0.1,10.9
CN1CCN(Cc2c(F)cccc2F)CC1CCO (stereo unspecified),-0.9,-0.9,0.6,-6.3
COc1ccc(Br)cc1/C=C1/C(O)C2CCN1CC2 (stereo unspecified),1.4,4.8,0.0,-3.0
Cc1ccc2c(c1)C1CN(C)CCC1N2C(=O)CSc1nnnn1-c1ccc2c(c1)OCO2 (stereo unspecified),0.4,2.6,-0.1,-1.0
O=C1NC(=S)N(c2cccc(F)c2)C(=O)/C1=C/c1ccc(Br)o1,-1.0,4.1,-0.1,83.7*
CC1(C)C(=O)C=C[C@@]2(C)C1=C(O)C(=O)[C@]1(C)C2CC[C@@]2(C)[C@H](c3ccoc3)C[C@H]3O[C@]321 (stereo partly specified),1.8,65.2*,0.0,-10.8
Cc1cc(OCC(N)=O)c2c3c(c(=O)oc2c1)CCCC3,-1.1,21.2,-0.1,-1.1
COC1=CC(=O)O[C@H](/C=C/c2ccc3c(c2)OCO3)C1,0.6,77.9*,0.7,0.6

# Screening data (PubChem BioAssay)
